Each structure is given as a SMILES string. This is part of a sample that, as a whole, favours compounds with a hit. Of some 83,000 tested, about 20% had one in any assay.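 Activity criterion: percent growth below 10, measured after cells in 96-well plates were exposed to a single compound concentration for 48 hours.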 Calls of active or inactive are those of the source.

For 35 molecules, growth results are on record in PubChem BioAssay (NCI).

In one assay the test system is M14 melanoma. As to the kind of experiment: NCI-60 one-dose screen, 48 h (100 = growth as untreated, 0 = no growth, -100 = all killed). The conditions noted are these: 10 µM unless noted.
Regarding `Cc1nc(Nc2ccccn2)sc1C(=O)CC(SCC(=O)Nc1ccc(Cl)cc1)c1ccccc1F` (stereo not given), the growth was 1.45% (active).
Same read-out and setting: the value for `Cc1cccc(-c2nc(Nc3ccc(C)c(S(N)(=O)=O)c3)c3ccccc3n2)c1` was 31.4% (inactive); that for `CN(C)CCn1c2ccccc2c2nc3cc(C(F)(F)F)ccc3nc21` was 40.7% (inactive).
Same read-out and setting: the value for `S=C(Nc1ccccc1)Nc1ccc(OCc2nc3ccccc3[nH]2)cc1` was 36.9% (inactive).

A further assay deals with HCT-15 colon. Described as above. The conditions noted are these: 10 µM unless noted.
For `O=C1NC(=O)c2c1c1c3cc(Br)ccc3[nH]c1c1oc3ccc(F)cc3c21`, the growth was 21.5% (inactive).
Consider `C#CCOc1ccc(/C=N/Nc2nc(-c3ccc(F)cc3)cs2)cc1OC`, for which the growth is 41.2% (inactive).
Still for that read-out and setting: the value for `O=C1NC(=O)/C(=C/c2ccccc2OCc2cc3ccccc3nc2Cl)S1` was 84% (inactive); that for `Cc1ccc(NCC(=O)Cn2cc(COc3ccc(C=Nc4cnc5ccccc5c4)cc3)nn2)cc1` was 112% (inactive); that for `C/C(=N\N=C1/C(=O)Nc2ccccc21)c1ccc2c(c1)Nc1ccccc1S2` was 48.6% (inactive).
On the same count and under the same terms, the value for `C/C(=N\N=C1/C(=O)Nc2ccc(Cl)cc21)c1ccc2c(c1)Nc1ccccc1S2` was 0.895% (active).
On the same count and under the same terms, the value for `CCN(CC)c1ccnc(CNCCSC(c2ccccc2)(c2ccccc2)c2ccc(C)cc2)c1` was -92.4% (active).
As for `Cc1cc2c(cc1Cl)C(=O)/C(=C/c1ccccc1)O2`, the growth was 13.3% (inactive).
As to `COc1ccc(C(=O)/C=C/c2ccc(OCc3ccc(F)cc3)c(OC)c2)cc1OC`, the growth is 10.2% (inactive).
`COc1cc(OC)c2c3nc4cc(C)c(C)cc4nc3n(CCN(C)C)c2c1`: the growth is -27.9% (active).
Same read-out and setting: the value for `N=C1N=C(SCc2nc3ccccc3[nH]2)NC(=O)/C1=C/c1ccc(Cl)cc1` was 103% (inactive); that for `COc1ccc(C2CC(c3ccc(S(=O)(=O)NCCNc4nc(Nc5ccc(F)cc5)nc(N(C)C)n4)cc3)=Nc3c(N)nc(N)nc3N2)cc1` (stereo not given) was 82.7% (inactive); that for `O=C(Cn1nc(-c2ccccc2)ccc1=O)N/N=C/c1ccc(N2CCOCC2)cc1` was 97.2% (inactive).
The same measure, in the same setting: the value for `CC1(C)CC[C@]2(C(=O)O)CC[C@]3(C)C(=CCC4[C@@]5(C)C[C@@H](O)[C@@H]6OC(c7cccc(Br)c7)OC[C@@]6(C)C5CC[C@]43C)C2C1` (stereo not given in full) was 20.7% (inactive); that for `COc1ccc(C(=O)/C=C/c2ccc(OCc3ccccc3)c(OC)c2)cc1OC` was 9.77% (active).
Same read-out and setting: the value for `O=C(N=Nc1c(O)[nH]c2ccc([N+](=O)[O-])cc12)c1ccc2nc(-c3ccccc3)[nH]c2c1` was 105% (inactive); that for `C/C(=N\N=C\c1cc([N+](=O)[O-])ccc1Cl)c1ccc2c(c1)Nc1ccccc1S2` was 72.4% (inactive); that for `C=C1CCC2C3(C)COC(c4ccc(F)cc4)OC3CCC2(C)C1C/C=C1/C(=O)OCC1O` (stereo not given) was -42.3% (active).
As for `CCCSc1nc(NCCc2c[nH]c3ccccc23)c(C#N)c(-c2ccc(OC)cc2)n1`, the growth is 21.8% (inactive).
Same read-out and setting: the value for `N/C(=N\c1nc2ccccc2s1)NC(=O)Nc1ccccc1Br` was -4.76% (active); that for `O=C(Cn1c2c(sc1=O)[C@H]1[C@@H](O)[C@@H](O)[C@H](O)[C@@H]1CS2)N1CCOCC1` was 107% (inactive).
Turning to `COC(=O)/C=C/c1cccc2c1C(=O)NC(C)(c1cc3ccccc3oc1=O)N2` (stereo not given), the growth was 36.3% (inactive).
Still for that read-out and setting: the value for `Brc1ccc(-c2n(Cc3ccc4ccccc4c3)c(-c3ccccc3)c(-c3ccccc3)[n+]2Cc2ccc3ccccc3c2)cc1` was -85.4% (active); that for `COc1ccc(NC(=O)Cn2c3c(sc2=O)[C@H]2[C@@H](O)[C@@H](O)[C@H](O)[C@@H]2CS3)cc1` was 104% (inactive); that for `Cc1cc2nc3c4ccccc4n(CCCN(C)C)c3nc2cc1C` was -10.1% (active).
Still for that read-out and setting: the value for `O=S(=O)(Nc1cccc(-n2cnc3cc(-c4ccc(O)cc4)ccc32)c1)C1CC1` was 27.2% (inactive); that for `CN(C)c1ccnc(CNCCSC2(c3ccc(C(F)(F)F)cc3)c3ccccc3C=Cc3ccccc32)c1` was -90.6% (active).
Same read-out and setting: the value for `CN(C)c1nc(NCCNS(=O)(=O)c2ccc(C3=Nc4c(N)nc(N)nc4NC(c4ccc(C(F)(F)F)cc4)C3)cc2)nc(Nc2ccc(F)cc2)n1` (stereo not given) was 18.7% (inactive).
`O=C(NN1C(=O)/C(=C/C=C/c2ccc([N+](=O)[O-])o2)SC1=S)c1ccc(Cl)cc1`: the growth was -75.6% (active).
Consider `COCOc1ccc2c(=O)c(C)c(C(=O)N[C@@H](Cc3ccccc3)C(O)C(=O)NCCc3ccc(OC)cc3)oc2c1` (stereo not given in full), for which the growth was 102% (inactive).
The same measure, in the same setting: the value for `C#CCOc1cc(N(CC)CC)ccc1C(C(=O)NC(C)(C)C)N(C(=O)C1CCc2cc(F)ccc2O1)c1ccc(Br)cc1` (stereo not given) was 65.4% (inactive).
